Measured values from PubChem BioAssay (NCATS).
Inconclusive results are not listed. Calls of active or inactive are those of the source. Calls come from the whole dose curve; as a rule, active = well fitted inhibition curve with a large enough effect; inconclusive = small, poorly fitted or top-dose-only effect, or effect the other way; inactive = no such curve, though single readings can be large or run the other way.

Assay: High Content Imaging Cell-Based qHTS for Inhibitors of the mTORC1 Signaling Pathway in MEF Cells (AID 2667);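 note: Tsc2-/- p53-/- MEFs stably re-expressing wild-type Tsc2 exposed 24 h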
Settings: series mostly up to 38.3 µM
Excerpt: NIH Molecular Libraries Probe Production Centers Network [MLPCN]
NIH Chemical Genomics Center [NCGC]
Assay Submitter (PI): Blenis, John; Hoffman, Greg; Harvard University
NCGC Assay Overview: The mammalian target of rapamycin (mTOR) is an intracellular serine/threonine kinase Aberrant regulation of mTOR signaling plays a causative role in a number of human diseases, including cancer, benign tumors such as lymphangioleiomyomatosis (LAM) and Tuberous Sclerosis Complex (TSC), and metabolic diseases such as diabetes and obesity. This project aims to identify inhibitors of ribosomal protein S6 (rpS6) phosphorylation. The phosphorylation of rpS6 is a key event downstream of mTOR activation. The assay uses a phospho-specific antibody of phospho-rpS6 to detect inhibitors of mTOR activation. Mutations in the Tsc1 and Tsc2 genes are the underlying genetic lesions responsible for TSC, causing constitutive activation of the mTORC1 pathway and leading to profound effects on cell metabolism. Aberrant metabolism in cancer has recently received significant attention as a target to develop therapeutic agents in the treatment of cancer.1 As Tsc2-/- cells have lost the ability to respond to energy and growth factor deprivation, these cells are unable to properly down regulate cellular biosynthetic processes in response to metabolic stress, and are thus extremely sensitive to glucose deprivation-induced death.2 A central goal of this project is to explore the unique cell survival and metabolic properties of cells with Tsc1 or Tsc2 by screening for compounds that selectively target the Tsc2-/- MEFs by screening both Tsc2-/- and WT MEF cell lines. We hope to better understand these aspects of TSC physiology in order to exploit them for therapeutic benefit.
NCGC IN Cell Assay Protocol:
For quantitative high throughput analysis of mTORC1 signaling, we developed a cell-based assay for immuno-fluorescence based detection of rpS6 phosphorylation on the Acumen Explorer that will be used a platform for the primary small molecule screen. Mouse embryonic fibroblasts (MEFs) are cultured in 1536-well plates using DMEM + 10% FBS. Twenty-four hrs after plating, test compounds (solubilized in DMSO) are delivered and incubated with the cells for 24 hrs at 37 degree Celsius. Following the incubation, media with compound is aspirated and the cells are fixed in 4% paraformaldehyde (PFA) containing PBS + 0.2% TX-100. Next, PFA is aspirated, cells are washed two times with PBS plus 0.2% TX-100 and the cells are blocked for 1 hr at room temperature (blocking buffer: LiCOR Blocking Buffer plus 0.2% TX-100). This is followed by aspiration and staining with Alexa-488 conjugated-phospho-rpS6 Ser235/236 antibody for 2 hours at room temperature (Cell Signaling Technology # 4803, 1:50 dilution in blocking buffer). Cells are washed two times with PBS plus 0.2% TX-100, and stained with 10 uM propidium iodide (PI) for 20-25 minutes for cell number measurement (1:500 dilution of Hoescht staining is also added for IN Cell imaging). Active wells which are selected (based on Acumen results) are imaged on the IN Cell 1000 (GE Healthcare) using the D360/40X and HQ480/40X excitation filters for the Hoechst and Alexa-488 cytoplasmic stains, respectively. The fluorescence emission filters used were HQ460/40M and HQ535/50M for the Hoechst and Alexa-488 cytoplasmic stains, respectively. The normalized phospho-S6 staining is calculated as the ratio of […] for the single concentration rapamycin control ([…] nM) and DMSO columns. […] Inhibition of the pathway is defined based on the normalized phospho-S6 intensity in rapamycin treated cells. Each treatment is reported as the % positive cells in the well, where thresholds are defined by selecting wells with the highest and lowest signal and differentiating between the % non-active and % active populations. […]

| Compound | outcome |
| --- | --- |
| O=c1c(-c2ccc(O)cc2)coc2cc(O)ccc12 | inactive |
| CC(=O)N[C@@H](CS)C(=O)O | inactive |
| C[N+](C)(C)CC(=O)O | inactive |
| CCN(CC)CCOC(=O)c1ccc(N)cc1 | inactive |
| O=C(O)CCc1nc(-c2ccccc2)c(-c2ccccc2)o1 | inactive |
| Cc1cccc(C)c1OCC(C)N (configuration not stated) | inactive |
| CCN(CC)C(=O)c1ccc(O)c(OC)c1 | inactive |
| CCN(CC)CCNC(=O)c1ccc(N)cc1 | inactive |
| CCCCCN(C)CCC(O)(P(=O)(O)O)P(=O)(O)O | inactive |
| CCCNC(=O)NS(=O)(=O)c1ccc(Cl)cc1 | inactive |
| CC(=O)c1ccc(S(=O)(=O)NC(=O)NC2CCCCC2)cc1 | inactive |
| CCCCC1C(=O)N(c2ccccc2)N(c2ccccc2)C1=O | inactive |
| O=c1cc(-c2ccc(O)cc2)oc2cc(O)cc(O)c12 | inactive |
| CC(C)NCC(O)COc1cccc2[nH]ccc12 (configuration not stated) | inactive |
| CCn1cc(C(=O)O)c(=O)c2ccc(C)nc21 | inactive |
| COC(=O)[C@@H]1[C@H]2C[C@H]3c4[nH]c5ccccc5c4CCN3C[C@@H]2CC[C@@H]1O | inactive |

| Compound | outcome |
| --- | --- |
| CCN1CCC[C@H]1CNC(=O)c1cc(S(N)(=O)=O)ccc1OC | inactive |
| CC(C)OC(=O)C(C)(C)Oc1ccc(C(=O)c2ccc(Cl)cc2)cc1 | inactive |
| O=C1NC(=O)C(c2ccccc2)(c2ccccc2)N1 | inactive |
| CC(=O)O[C@]1(C(C)=O)CC[C@H]2[C@@H]3C=C(Cl)C4=CC(=O)[C@@H]5C[C@@H]5[C@]4(C)[C@H]3CC[C@@]21C | inactive |
| COc1ccc(Cc2nccc3cc(OC)c(OC)cc23)cc1OC | inactive |
| CC1(C)CCC2=C(O1)c1ccccc1C(=O)C2=O | inactive |
| NC(N)=Nc1nc(CSCC/C(N)=N/S(N)(=O)=O)cs1 | inactive |
| CC(=O)CCCCn1c(=O)c2c(ncn2C)n(C)c1=O | inactive |
| O=C1NCC2(CCN(CCc3ccccc3)CC2)O1 | inactive |
| O=C(NCCN1CCOCC1)c1ccc(Cl)cc1 | inactive |
| NCCS | inactive |
| COc1ccccc1N1CCN(CCCNc2cc(=O)n(C)c(=O)n2C)CC1 | inactive |
| COc1cccc(-c2cc(=O)c3ccccc3o2)c1N | inactive |
| Clc1ccc(Cn2c(CN3CCCC3)nc3ccccc32)cc1 | inactive |
| C[N+](C)(C)CCCCCC[N+](C)(C)C | inactive |
| CN(C)CCC(c1ccccc1)c1ccccn1 (configuration not stated) | inactive |
